From PubChem BioAssay
The source made the active and inactive calls.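 How the source made its calls, unless noted: active means inhibition above 20% together with a positive visual image hit; inconclusive means visual image hit but inhibition not above 20%; inactive means no visual image hit.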

Experiments:
[1] = inhibitors of TNFa-induced NFkB p65 translocation, primary screen, imaging, HUVEC, MLSMR starter and 10KST1 sets (AID 438); details: HUVEC TNFa-induced p65 nuclear translocation; cell count: measured here: nuclei count (cytotoxicity indicator), at 2.08 µM; inhibition: at 2 µM, stronger effect = higher value, 0% TNFa-plus-vehicle, 100% no-TNFa wells;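 further: compound added about 3h40 before a 20 min TNFalpha stimulation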;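 on inhibition: signal is the nuclear over cytoplasmic p65 intensity ratio per well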
[2] = reduction of polyQ htt aggregates in cells – imaging, exon1htt(103Q)mCFP cells, high-content imaging, primary screen (AID 483;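 active means visual image review flags a hit and inhibition of aggregation exceeds 20%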;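 further: compound exposure lasted 3 days before fixation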;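 on nuclei count: percent of the per-plate median nuclei count of sample wells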); details: exon1htt(103Q)mCFP cell line, aggregate imaging, at 2 µM; inhibition of aggregation: stronger effect = higher value; nuclei count: measured here: cell count, toxicity
[3] = endothelial E-selectin expression blockers – imaging, HUVEC, immunofluorescence, MLSMR starter and 10KST1 sets, primary screen (AID 487;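 active means visually confirmed hit in the image check and inhibition above 20%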;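 on inhibition: signal is fraction of cell area covered by stained E-selectin grains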;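 on nuclei count: 100% = median nuclei count of all wells on the same plate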); details: HUVEC TNFalpha-induced E-selectin immunofluorescence imaging, at 2 µM; inhibition: stronger effect = higher value; nuclei count: measured here: cell number, toxicity
[4] = molecular target: Voltage-gated potassium channel subunit beta-2 (Rattus norvegicus) (UniProt P62483); test: inhibitors of rat Kvbeta2 reductase activity – biochemical, NADPH fluorescence, primary screen (AID 622;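 active means fluorescence slope higher than the sample average by over 3 SD, cut at about -0.22 in these data, passing the limit was not always enough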;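 further: slope of raw intensity against log time taken from 70 to 1610 s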); details: recombinant KvBeta, 4-cyanobenzaldehyde reduction, at 10 µM, stronger effect = higher value
[5] = molecular target: Voltage-gated potassium channel subunit beta-2 (Rattus norvegicus) (UniProt P62483); test: enhancers of rat Kvbeta2 NADPH turnover – biochemical, NADPH fluorescence, primary screen (AID 623;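 active means NADPH fluorescence slope more negative than the mean of all samples by about 3 SD, 99.7% confidence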;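 further: fluorescence intensity change per second fitted from 20 to 320 s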); details: Recombinant KvBeta, NADPH fluorescence decrease slope, 10 min; at 10 µM; stronger effect = lower value
[6] = molecular target: Alpha-2C adrenergic receptor (Homo sapiens) (UniProt P18825); test: compounds altering alpha2C-coupled GIRK flux – cell-based, HEK293 alpha2C/GIRK1/2, thallium flux, primary screen (AID 624;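 active means fluorescence slope after compound addition differing from the mean of all screened samples at 99.7% confidence, in either direction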;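 further: slope of fluorescence ratio to pre-addition baseline per second over 15 to 24 s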); details: thallium flux BTC fluorescence, at 10 µM, actives lie on both sides
[7] = blockers of RIG-like receptor reporter activation – cell-based, Sendai virus stimulus, luciferase, 10K MLSCN set, TLR/RLR signaling modifier project, primary screen (AID 602276;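 active means inhibition at or above 50% at 10 µM; inactive means inhibition below 50%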;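 further: firefly luciferase from ISG56 promoter only with Renilla not read in this screen; 0% = Sendai virus plus DMSO and 100% = medium plus DMSO without virus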); details: HEK293 RL24 IRF3 luciferase reporter, at 10 µM, stronger effect = higher value
[8] = TLR3 IRF3 reporter activation blockers – cell-based, poly I:C stimulus, luciferase, 10K MLSCN set, primary screen (AID 602277;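 active means inhibition of the reporter signal at or above 50%; inactive means inhibition below 50%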); details: HEK293-TLR3 RL24 IRF3 luciferase reporter, at 10 µM, stronger effect = higher value

Voltage-gated potassium channel subunit beta-2 (Rattus norvegicus), sequence (P62483 whole entry, looked up): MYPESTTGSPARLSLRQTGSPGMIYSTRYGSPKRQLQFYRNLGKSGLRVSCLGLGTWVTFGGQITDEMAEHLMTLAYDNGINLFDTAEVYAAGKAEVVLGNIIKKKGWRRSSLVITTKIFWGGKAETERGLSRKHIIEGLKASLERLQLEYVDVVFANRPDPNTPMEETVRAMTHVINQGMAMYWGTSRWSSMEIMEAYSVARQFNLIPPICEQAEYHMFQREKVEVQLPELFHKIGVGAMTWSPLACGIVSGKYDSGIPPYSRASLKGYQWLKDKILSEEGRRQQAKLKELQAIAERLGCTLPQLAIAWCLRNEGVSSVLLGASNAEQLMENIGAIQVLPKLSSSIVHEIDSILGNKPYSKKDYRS
Alpha-2C adrenergic receptor (Homo sapiens), sequence (P18825 whole entry, looked up): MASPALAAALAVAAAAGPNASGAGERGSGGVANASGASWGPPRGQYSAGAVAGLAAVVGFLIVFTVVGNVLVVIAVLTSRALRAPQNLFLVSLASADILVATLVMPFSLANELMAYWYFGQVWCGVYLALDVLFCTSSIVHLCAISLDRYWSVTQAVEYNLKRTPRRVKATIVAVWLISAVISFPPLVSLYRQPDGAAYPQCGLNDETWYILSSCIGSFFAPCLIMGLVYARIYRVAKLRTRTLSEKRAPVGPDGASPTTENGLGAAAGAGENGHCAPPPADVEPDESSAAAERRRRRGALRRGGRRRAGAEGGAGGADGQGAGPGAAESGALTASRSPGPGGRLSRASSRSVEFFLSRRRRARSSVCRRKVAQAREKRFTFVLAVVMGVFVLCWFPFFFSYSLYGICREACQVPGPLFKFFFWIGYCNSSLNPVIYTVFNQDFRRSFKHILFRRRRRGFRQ

Row | Compound | cell count [1] | inhibition [1] | inhibition of aggregation [2] | nuclei count [2] [%] | inhibition [3] | nuclei count [3] [%] | fluorescence slope [4] | NADPH fluorescence slope [5] | slope [6] | inhibition [7] | inhibition [8]
1 | CCN(CCO)C(=O)CC(c1ccccc1)c1cc(Br)ccc1O (stereo not given) | 357 | 15% (inactive) | -0.8% (inactive) | 102 | -31.9% (inactive) | 102 | -0.331 (inactive) | -6.1e-05 (inactive) | 0.00761 (inactive) | 13.1% (inactive) | 20.3% (inactive)
2 | CCCCOC(=O)n1c(SCC(=O)N(CC)CC)nc2ccccc21 | 307 | 5.3% (inactive) | 1.4% (inactive) | 107 | 10% (inactive) | 106 | -0.585 (inactive) | -3.7e-07 (inactive) | 0.00671 (inactive) | -15.8% (inactive) | -54.6% (inactive)
3 | Cc1cc(C)n(CCc2nc(-c3cccs3)cs2)n1 | 587 | -10.1% (inactive) | -5.8% (inactive) | 98.6 | -52.1% (inactive) | 112 | -0.603 (inactive) | -5.2e-07 (inactive) | 0.00641 (inactive) | -6.14% (inactive) | -42.1% (inactive)
4 | Cc1cccc(-c2c3c(=O)n(C)c(=O)n(C)c3cn2-c2ccc(O)cc2)c1 | 363 | -2.8% (inactive) | 30.8% (inactive) | 90.3 | -49.7% (inactive) | 98.7 | -0.579 (inactive) | -2.6e-05 (inactive) | 0.00566 (inactive) | 6.51% (inactive) | 17.1% (inactive)
5 | O=C(c1cnn2c(C(F)(F)F)cc(-c3ccco3)nc12)N1CCc2ccccc2C1 | 516 | 2% (inactive) | 22.2% (inactive) | 92.9 | -11.7% (inactive) | 67 | -0.327 (inactive) | 1.7e-05 (inactive) | 0.00417 (inactive) | -19% (inactive) | -13.6% (inactive)
6 | CC1CCC2C(C1)c1sc(=O)[nH]c1SC2(C)C (stereo not given) | 815 | -7.3% (inactive) | 16.6% (inactive) | 98.3 | -18.7% (inactive) | 116 | -0.365 (inactive) | 2e-05 (inactive) | 0.00605 (inactive) | -1.58% (inactive) | 10.1% (inactive)
7 | CCN=C1SC(CC(=O)Nc2ccccc2OCC)C(=O)N1CC (stereo not given) | 613 | -14.1% (inactive) | -12.5% (inactive) | 100 | 0.9% (inactive) | 92.3 | -0.488 (inactive) | -3.2e-05 (inactive) | 0.00493 (inactive) | 12.4% (inactive) | 20.8% (inactive)
8 | CCCN(CCC)C(=O)c1c(C)[nH]c(C(=O)OCC)c1C | 740 | 0.6% (inactive) | 2% (inactive) | 109 | -78.7% (inactive) | 106 | -0.605 (inactive) | -2.3e-05 (inactive) | 0.00726 (inactive) | -15.1% (inactive) | -1.04% (inactive)
9 | c1ccc(OCc2nc3ccccc3[nH]2)cc1 | 443 | -6.5% (inactive) | 9.8% (inactive) | 75.8 | -77.6% (inactive) | 132 | -0.392 (inactive) | -5.8e-05 (inactive) | 0.00568 (inactive) | -47.4% (inactive) | -118% (inactive)
10 | Cc1ccccc1-n1nnnc1SCC(=O)Nc1ccc(S(=O)(=O)N2CCCC2)cc1 | 675 | -5.5% (inactive) | 11% (inactive) | 96.4 | -1% (inactive) | 110 | -0.534 (inactive) | 1.4e-05 (inactive) | 0.00566 (inactive) | 23.8% (inactive) | 24.1% (inactive)
11 | COC(=O)CS(=O)(=O)c1nnc([C@H](Cc2ccccc2)NC(=O)OC(C)(C)C)o1 | 493 | -8% (inactive) | 22% (inactive) | 84.1 | 38.4% (inactive) | 89 | -0.486 (inactive) | -5.6e-05 (inactive) | 0.00353 (inactive) | 15.1% (inactive) | 33.7% (inactive)
12 | Cc1cc(=O)oc2c1ccc1oc(/C(=N/O)c3ccccc3)c(C)c12 | 456 | -19% (inactive) | 34.1% (inactive) | 77.6 | 1.5% (inactive) | 110 | -0.357 (inactive) | -3.7e-05 (inactive) | 0.00542 (inactive) | 7.72% (inactive) | 13.6% (inactive)
13 | CCOc1ccc(N2CC(C(=O)Nc3cccc(C)c3C)CC2=O)cc1 (stereo not given) | 694 | 0.6% (inactive) | 12.5% (inactive) | 85.4 | -61.5% (inactive) | 114 | -0.608 (inactive) | -1.8e-05 (inactive) | 0.00361 (inactive) | 8.36% (inactive) | 8.88% (inactive)
14 | CCCCNC(=O)CSc1nc2ccc(N3CCOCC3)cc2c(=O)n1CCc1ccccc1 | 533 | -0.8% (inactive) | 28.7% (active) | 48.9 | -18.8% (inactive) | 110 | -0.565 (inactive) | -1.2e-05 (inactive) | 0.00671 (inactive) | 2.7% (inactive) | 10.3% (inactive)
15 | Cc1nc2c(-c3ccccc3)c(C)nn2c(C)c1CCC(=O)NCc1ccco1 | 545 | -1.1% (inactive) | -8.9% (inactive) | 84.3 | -61.2% (inactive) | 102 | -0.584 (inactive) | 1.5e-05 (inactive) | 0.00663 (inactive) | 9.03% (inactive) | 31.1% (inactive)
16 | c1cn2cc(CSC3CCCCC3)nc2s1 | 641 | 11% (inactive) | 12.1% (inactive) | 107 | -53.3% (inactive) | 140 | -0.585 (inactive) | -4.6e-05 (inactive) | 0.00605 (inactive) | -32.1% (inactive) | -53% (inactive)
17 | COc1ccc(-c2nc(C(N)=O)c3[nH]c(=O)n(-c4cccc(Cl)c4)c3n2)cc1OC | 743 | -1% (inactive) | 7.2% (inactive) | 100 | -63.8% (inactive) | 114 | -0.521 (inactive) | -3e-05 (inactive) | 0.00698 (inactive) | 3.83% (inactive) | 6.23% (inactive)
18 | CCOC(=O)N1CCN(c2cc(=O)n(-c3cccc(Br)c3)c(=O)[nH]2)CC1 | 532 | -10.1% (inactive) | 0.9% (inactive) | 55.8 | -13.2% (inactive) | 89.5 | -0.564 (inactive) | -2e-05 (inactive) | 0.00721 (inactive) | -10.2% (inactive) | 15.4% (inactive)
19 | Cc1ccc2[nH]cc(C(=O)CN3CCC4(CC3)OCCO4)c2c1 | 355 | 2% (inactive) | 14.9% (inactive) | 88 | -18.9% (inactive) | 122 | -0.619 (inactive) | -9.1e-06 (inactive) | 0.00468 (inactive) | 4.24% (inactive) | 7.68% (inactive)
20 | CCN(CC)S(=O)(=O)c1ccc2oc(C(=O)N3CCOCC3)c(C)c2c1 | 638 | -12% (inactive) | 5.2% (inactive) | 107 | -96.2% (inactive) | 92.5 | -0.543 (inactive) | -2.8e-06 (inactive) | 0.00418 (inactive) | -1.83% (inactive) | 2.02% (inactive)
21 | CCOc1ccc2[nH]c(=O)c(C(c3nnnn3CC3CCCO3)N3CCc4ccccc4C3)cc2c1 (stereo not given) | 702 | 12.9% (inactive) | 3.6% (inactive) | 69 | -1.8% (inactive) | 119 | -0.598 (inactive) | -8.5e-06 (inactive) | 0.00562 (inactive) | 20.7% (inactive) | 31.2% (inactive)
22 | COc1ccc(NC2c3ncccc3C(=O)N2Cc2ccccc2)c(OC)c1 (stereo not given) | 480 | 1.6% (inactive) | -17% (inactive) | 116 | -31.3% (inactive) | 114 | -0.609 (inactive) | -9.3e-06 (inactive) | 0.00393 (inactive) | 7.6% (inactive) | 15.8% (inactive)
23 | CCN(CC)S(=O)(=O)c1ccc(F)cc1 | 630 | 2.4% (inactive) | -0.6% (inactive) | 100 | -75.6% (inactive) | 114 | -0.506 (inactive) | -0.000197 (inactive) | 0.00613 (inactive) | 13.9% (inactive) | 19.3% (inactive)
24 | COc1ccc(C2CC(c3ccccc3)Nc3nc(NC(=O)c4cccs4)nn32)cc1 (stereo not given) | 413 | 1.4% (inactive) | -6.8% (inactive) | 102 | -156% (inactive) | 112 | -0.372 (inactive) | -7.5e-05 (inactive) | 0.00554 (inactive) | 18.4% (inactive) | 25.3% (inactive)
25 | Cn1c(C(=O)NCC2CCCO2)cc2c(=O)n(C)c3ccccc3c21 (stereo not given) | 658 | -5.5% (inactive) | -1.8% (inactive) | 115 | -71.5% (inactive) | 107 | -0.583 (inactive) | -3.1e-05 (inactive) | 0.00806 (inactive) | 7.53% (inactive) | 19% (inactive)
